This note sets out measurements from PubChem BioAssay AID504850 (National Center for Advancing Translational Sciences (NCATS), 2011).

In all, about 2,300 compounds went through this assay and about 1,200 (52%) were called active. Inconclusive results (about 34%) are left out. The call rests on the fitted dose curve; in most records, active means well fitted inhibition curve with a large enough effect; inconclusive means small, poorly fitted or top-dose-only effect, or effect the other way; inactive means no such curve, though single readings can be large or run the other way. So high a share suggests a set chosen from earlier hits. The list shows a part of the results.
Potency means the concentration at half of the fitted maximal effect.

This assay in a line: Confirmation screen for delayed death inhibitors of the malarial parasite plastid, 48 hour incubation. Further: nearly all actives have a fitted effect of over 65% in size. As to conditions: P. falciparum-infected erythrocytes, luciferase growth; series mostly up to 28.7 µM. The gist of the method:
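Single-generation (48 h, 37 C) exposure of integrated firefly luciferase-reporter P. falciparum in red cells, 0.1% parasitemia at 2% hematocrit, Albumax-supplemented RPMI. Falling luciferase signal marks parasite growth inhibition.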
`CCS(=O)(=O)N1Cc2ccccc2CC1C(=O)Nc1cccc(OC)c1` (stereo not given): the Potency entry is “inactive”.

For `CCCCOc1ccc(N2C(N)=NC(N)=NC23CCCCC3)cc1`, the Potency was 2 µM (active).

Turning to `Cc1ccccc1NC(=O)CCCn1nc(C)c2c(C)n(-c3ccccc3)nc2c1=O`, the Potency is 10 µM (active).

For `O=Cc1s/c(=N\S(=O)(=O)c2ccccc2)n(CCCCl)c1Cl`, the Potency result was “inactive”.

For `COc1nc(NC(=O)c2ccc(F)cc2)nc(OC)c1-c1ccccc1`, the Potency is 12.6 µM (active).

Regarding `CC1=CC(=O)O[C@@H]1[C@@]1(C)C[C@H]2OC(=O)C[C@H]3[C@@H](C)C(=O)C(O)=C1[C@@]23CO`, the Potency result is “inactive”.

On to `COc1ccccc1N1CCN(C(=O)c2noc(C(C)C)c2[N+](=O)[O-])CC1`, for which the Potency is 10 µM (active).

On to `CCOC(=O)C1CCN(C(=O)CCc2nnc3ccc(NCc4ccco4)nn23)CC1`, for which the Potency is 10 µM (active).

In the case of `Cn1nnnc1Sc1ncnc2scc(-c3cccc(S(C)(=O)=O)c3)c12`, the Potency was 12.6 µM (active).

Take `Cc1noc(/C=C/c2nn(C)cc2Cl)c1[N+](=O)[O-]`: the Potency was 12.6 µM (active).

Regarding `Cc1cccc(-n2ncc3c2CCCC3NC(=O)C2=CC(=O)CC(C)(C)O2)c1C` (stereo not given), the Potency was 15.8 µM (active).

As to `CC1CCN(C(=O)Cn2cc(C(=O)c3ccco3)c3ccccc32)CC1`, the Potency is 14.1 µM (active).

With `CC(C)CC1c2[nH]c3ccccc3c2CCN1CCCn1cccn1` (stereo not given), the Potency is 12.6 µM (active).

With `Cc1ccc(NC(=O)c2ccc3c(SCC(=O)O)c4c(nc3c2)CCCC4)c(Br)c1`, the Potency was 11.2 µM (active).

As to `CCCCNC(=O)c1onc(CSc2ccc(Cl)cc2)c1C(=O)O`, the Potency entry was “inactive”.

Consider `O=C(COc1ccccc1)N1CCN(S(=O)(=O)c2ccc(Br)cc2)CC1`, for which the Potency was 11.2 µM (active).

In the case of `COC(=O)c1ccc(CNCC(=O)Nc2ccc(C(=O)OC)cc2)cc1`, the Potency result is “inactive”.

As to `CC[C@@H]1CC=C[C@H]2[C@H]1C(=O)N(Cc1ccccc1)[C@H]2c1ccoc1`, the Potency was 7.08 µM (active).

Turning to `CCCCCNc1nc2sc3c(c2c(=O)n1-c1cccc(Cl)c1)CCN(C)C3`, the Potency is 7.08 µM (active).

For the compound `O=C(/C=C/c1ccccc1)/C=C/c1ccccc1`, the Potency was 11.2 µM (active).

For `CC(=O)c1ccc(NC(=O)C[n+]2cccc(C)c2)cc1`, the Potency entry was “inactive”.

`CCN(CC)CCNC(=O)c1ccc(NC(=O)c2ccccc2-c2ccc(C(F)(F)F)cc2)cc1`: the Potency is 12.6 µM (active).

Turning to `CCOC(=O)C(C(=O)OCC)C(Nc1cccc(Br)c1)c1ccccc1` (stereo not given), the Potency is 14.1 µM (active).

In the case of `COc1ccc(N(CC(=O)NCCSCc2ccc(C)cc2)S(=O)(=O)c2ccccc2)cc1`, the Potency was 12.6 µM (active).

As to `CC(NC(=O)c1cc2sccc2n1C)c1ccc2c(c1)OCCO2` (stereo not given), the Potency result was “inactive”.

Turning to `CNC(=S)N(CCc1c(C)[nH]c2ccc(C)cc12)Cc1cc(OC)c(OC)c(OC)c1`, the Potency is 12.6 µM (active).

As for `COc1ccccc1CNC(=O)CCCn1nc(C)c2c(C)n(-c3ccccc3)nc2c1=O`, the Potency is 12.6 µM (active).

Take `COc1cc2cc(CN(Cc3cccs3)C(=S)Nc3ccc(C)cc3)c(=O)[nH]c2cc1OC`: the Potency was 10 µM (active).

Consider `CCC(=O)NC(=S)Nc1ccc(NC(=O)c2ccc(C)c([N+](=O)[O-])c2)cc1`, for which the Potency was 14.1 µM (active).

On to `CC(C)NS(=O)(=O)c1ccc(NC(=S)NC(=O)c2ccc(-c3ccccc3)cc2)cc1`, for which the Potency is 5.01 µM (active).

As to `Cc1cc(C)cc(-n2c3nc4ccccc4nc3c3c(=O)n(Cc4ccco4)cnc32)c1`, the Potency is 12.6 µM (active).

Turning to `COc1ccc(C)cc1NC(=O)CSCc1ccccc1C`, the Potency was 12.6 µM (active).

Consider `O=C(/C=C/c1ccc(Cl)c(Cl)c1)NCCCn1ccnc1`, for which the Potency is 15.8 µM (active).

Consider `COc1ccc2c(c1OC)C(=O)OC2Nc1nc(-c2ccccc2)cs1` (stereo not given), for which the Potency was 10 µM (active).

As to `CSC1=NC(C)(C)C=C(/C=C/c2c(Cl)cccc2Cl)N1`, the Potency is 10 µM (active).

Consider `Cc1ccc2c(c1)C1CC(C)(O2)N(c2cccc(C(=O)N3CCN(c4ccccn4)CC3)c2)C(=O)N1` (stereo not given), for which the Potency was 12.6 µM (active).

With `CC(C)N(c1ccccc1)c1ccc(NC(=O)CCl)cc1`, the Potency is 11.2 µM (active).

Turning to `CCc1nc(SCC(=O)Nc2ccccc2OC)c2c(C)c(C)sc2n1`, the Potency was 12.6 µM (active).

`COc1ccc(NC(=O)[C@H](Cc2c[nH]c3ccccc23)NC(=O)[C@@H]2Cc3ccccc3CN2)cc1`: the Potency is 7.94 µM (active).

With `COc1ccc(C)cc1NC(=O)C1CCN(S(=O)(=O)c2ccc3c(c2)NC(=O)CO3)CC1`, the Potency is 12.6 µM (active).

As to `COCCN(C(=O)CCCC(=O)Nc1ccccn1)C(C(=O)NC1CCCCC1)c1ccc(C)cc1` (stereo not given), the Potency is 11.2 µM (active).

Take `CCC/C(=N\NC(=O)c1ccco1)c1ccc(Cl)s1`: the Potency is 11.2 µM (active).

As to `OC(c1cc(C(F)(F)F)nc2c(Cl)cc(Cl)cc12)C1CCCCN1` (stereo not given), the Potency was 0.0282 µM (active).

For the compound `Cc1noc(C)c1C(=O)Nc1nc(-c2ccc(F)cc2)cs1`, the Potency result was “inactive”.

In the case of `O=C(NC1C=CS(=O)(=O)C1)c1sc2ccccc2c1Cl` (stereo not given), the Potency was 6.31 µM (active).

On to `CC1CN(c2nc(-c3ccc(Br)cc3)nnc2-c2ccccc2)CC(C)N1` (stereo not given), for which the Potency was 3.98 µM (active).

In the case of `CCOc1ccc(CCNC(=O)CCCn2nc(C)c3c(C)n(-c4ccccc4)nc3c2=O)cc1`, the Potency is 11.2 µM (active).

Regarding `CCOc1ccc(CCn2c(-c3ccco3)nc3ccccc3c2=O)cc1OCC`, the Potency was 10 µM (active).

For the compound `CCCN1CCC(NC(=O)CC2C(=O)NCCN2Cc2cccc(OC)c2)CC1` (stereo not given), the Potency entry is “inactive”.

Consider `COc1ccc(-n2c(=O)/c(=C\c3cccs3)s/c2=C(/C#N)C(=O)N2CCN(C)CC2)cc1`, for which the Potency entry was “inactive”.

For `Cc1ccc2[nH]c3c(c2c1)CCCC3NC(=O)CCl` (stereo not given), the Potency was 4.47 µM (active).

`CC(=O)/C=C/c1ccccc1Oc1c(F)c(F)nc(F)c1F`: the Potency was 10 µM (active).

In the case of `CCCCNc1nc2sc3c(c2c(=O)n1-c1cccc(Cl)c1)CCN(C)C3`, the Potency is 3.55 µM (active).

Consider `CN(Cc1c(C(=O)N/N=C/c2cccc(O)c2)nnn1-c1nonc1N)c1ccccc1`, for which the Potency entry is “inactive”.

Regarding `CCC(C)[C@@H](NC(=O)OC(C)(C)C)c1nnc(S(=O)(=O)Cc2cccc(C)c2)o1` (stereo not given in full), the Potency is 14.1 µM (active).

As to `COc1ccc(-c2nc(N3CCN(C)CC3)sc2-c2ccc(OC)cc2)cc1`, the Potency is 15.8 µM (active).

For `O=C(/C=C/c1ccncc1)c1ccc(NC(=O)c2ccccc2F)cc1`, the Potency was 12.6 µM (active).

Turning to `Cc1sc2nc(C3CC3)nc(SCC(=O)N3c4ccccc4CC3C)c2c1C` (stereo not given), the Potency was 14.1 µM (active).

`COc1ccc2[nH]c3c(NCCC4=CCCCC4)ncnc3c2c1`: the Potency is 5.62 µM (active).

Take `CCn1c(=O)cc(C(=O)OC)sc1=Nc1ccc(F)c(F)c1`: the Potency entry was “inactive”.

In the case of `COC(=O)[C@@]1(Cc2ccc(F)cc2)[C@@H]2[C@@H](CC(=O)[C@H]2CC(=O)C(=O)N(C)C)CN1C(=O)c1ccccc1`, the Potency is 11.2 µM (active).

Consider `COc1ccccc1CN1CCCC(CN(CCN(C)C)C(=O)c2ccc(C)cc2)C1` (stereo not given), for which the Potency is 15.8 µM (active).

`CC(CCc1ccccc1)NC(=O)COC(=O)c1ccc(S(C)(=O)=O)c([N+](=O)[O-])c1` (stereo not given): the Potency result is “inactive”.

Turning to `N#Cc1cc(Oc2cccc3cccnc23)c(-n2nnc3ccccc32)cc1C#N`, the Potency was 5.01 µM (active).

Turning to `CC(=O)c1ccc(NC(=S)Nc2ccc3cn[nH]c3c2)cc1`, the Potency result is “inactive”.

Consider `COc1ccc(Nc2nnc(-c3ccccc3)c3ccccc23)cc1C(=O)N1CCCCC1`, for which the Potency is 7.94 µM (active).

`CC(Oc1ccc(Br)cc1)C(=O)N1CCN(c2ccccn2)CC1` (stereo not given): the Potency was 15.8 µM (active).

Take `COc1ccc(S(=O)(=O)N2CCC(C(=O)Nc3ccccc3N3CCCCC3)CC2)cc1OC`: the Potency is 11.2 µM (active).

Consider `CCn1c2ccccc2c2c3ncc4cccn4c3ccc21`, for which the Potency is 14.1 µM (active).

On to `COc1ccc(-n2nc(C#N)c(Cl)cc2=O)cc1`, for which the Potency entry is “inactive”.

For `Cc1nc([N+](=O)[O-])c(Br)n1CC(=O)c1ccc(Cl)cc1`, the Potency is 10 µM (active).

For the compound `O=C(Nc1cc(Cl)ccc1N1CCCC1)C1=NN(c2ccccc2)C(=O)CC1`, the Potency is 14.1 µM (active).

Regarding `Cc1sc(NC(=O)c2c(F)cccc2F)nc1-c1ccccc1`, the Potency entry was “inactive”.

`N#CC(C#N)=C1C=CC=CN1/C(=C\c1ccco1)C(=O)c1ccc(Br)cc1`: the Potency is 15.8 µM (active).

With `COc1cccc(CN(C)CC2CCCN(CCc3ccc(Cl)cc3)C2)c1OC` (stereo not given), the Potency is 10 µM (active).

`Cc1ccc(S(=O)(=O)N2CCN(C(=O)c3cc(S(=O)(=O)N(C)C)ccc3N3CCCC3)CC2)c(C)c1`: the Potency was 12.6 µM (active).

Regarding `C=CCN1C(=O)[C@@H]2Cc3c([nH]c4ccccc34)C(c3ccc(O)cc3)N2C1=S` (stereo not given in full), the Potency is 12.6 µM (active).

On to `CCCOc1cc(NCc2ccccc2)c2ncn(C(C)C)c2c1`, for which the Potency was 5.01 µM (active).

As for `COc1ccc(Cl)cc1NC(=O)C(=O)NCc1ccncc1`, the Potency entry was “inactive”.

For `O=C(C#Cc1ccccc1)Nc1cccc(F)c1`, the Potency was 7.94 µM (active).

For the compound `O=[N+]([O-])c1cccc(-c2c[n+]3c(n2-c2ccccc2)SCC3)c1`, the Potency is 2.51 µM (active).

Consider `O=C(Cc1n[nH]c(=O)c2ccccc12)OCc1c(Cl)cccc1Cl`, for which the Potency entry is “inactive”.

For the compound `O=C(C1CCC1)N1CCc2cc(S(=O)(=O)NCc3ccco3)ccc21`, the Potency entry is “inactive”.

As for `COc1cc(NC(=O)C2CCN(S(=O)(=O)c3ccc(N4CCCC4=O)cc3)CC2)cc(OC)c1`, the Potency is 14.1 µM (active).

As to `CC(C)=N/N=C1/NC(=O)C(Cc2ccccc2)S1` (stereo not given), the Potency was 11.2 µM (active).
